Test results reported in the supplement of paper PMC11634586.
Counter-ions that a name gives are not always drawn. Unmarked numbers belong to inactive results.

The compounds below were run on NCI-H1688 (assay: inhibition of cell viability relative to untreated control (fraction); higher = stronger growth inhibition, active = 0.5 or more). Details: 30 µM; 24 h.
Outline: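 Viability of NCI-H1688 small cell lung cancer cells was assessed with Cell Counting Kit-8 by absorbance at 450 nm, in triplicate, after a 24 h exposure to a natural compound library (TargetMol) at 30 µM at 37°C and 5% CO2. The cells had been seeded at 3 × 10^3 cells/well in 96-well plates 24 h before treatment. Inhibition of cell viability is reported as a fraction, derived from viability normalised against untreated cells.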

Row | Structure (SMILES) | inhibition of cell viability
1 | CNC[C@H](O)c1ccc(O)c(O)c1 [Epinephrine bitartrate] | 0.0849
2 | COc1ccc(-c2oc3c(CC=C(C)C)c(O[C@@H]4O[C@H](CO)[C@@H](O)[C@H](O)[C@H]4O)cc(O)c3c(=O)c2O[C@@H]2O[C@@H](C)[C@H](O)[C@@H](O)[C@H]2O)cc1 [Icariin] | 0.041
3 | CCCCOC(=O)c1ccc(O)cc1 [Butylparaben] | 0.197
4 | O=C1C=C(O)C(=O)c2ccccc21 [Lawsone] | -0.319
5 | C[C@H]1[C@H](OC(=O)CCC(=O)O)O[C@@H]2O[C@@]3(C)CC[C@H]4[C@H](C)CC[C@@H]1[C@@]24OO3 [Artesunate] | 0.726 (active)
6 | COc1ccccc1O [Guaiacol] | -0.0875
7 | C[C@@H]1O[C@@H](O[C@H]2[C@H](O[C@H]3CC[C@@]4(C)[C@@H](CC[C@]5(C)[C@@H]4CC=C4[C@@H]6CC(C)(C)CC[C@]6(C(=O)O[C@@H]6O[C@H](CO[C@@H]7O[C@H](CO)[C@@H](O[C@@H]8O[C@@H](C)[C@H](O)[C@@H](O)[C@H]8O)[C@H](O)[C@H]7O)[C@@H](O)[C@H](O)[C@H]6O)CC[C@]45C)[C@]3(C)CO)OC[C@H](O)[C@@H]2O)[C@H](O)[C@H](O)[C@H]1O [Hederacoside C] | 0.239
8 | COc1cc(CCC(=O)O)ccc1O [Hydroferulic acid] | 0.0171
9 | C[C@@H]1O[C@@H](Oc2c(-c3ccc(O)c(O)c3)oc3cc(O)cc(O)c3c2=O)[C@H](O)[C@H](O)[C@H]1O [Quercitrin] | 0.325
10 | CCC(C)C(NC(=O)CNC(=O)C(CCC(N)=O)NC(=O)C1CCCN1C(=O)C(CC(=O)O)NC(=O)C(CCCNC(=N)N)NC(=O)C(NC(=O)C(NC(=O)C(N)CCCNC(=N)N)C(C)C)C(C)C)C(=O)NC(CCCNC(=N)N)C(=O)NC(C)C(=O)NC(Cc1c[nH]c2ccccc12)C(=O)NC(C(=O)NC(C)C(=O)NC(Cc1c[nH]c2ccccc12)C(=O)NC(CCCNC(=N)N)C(=O)NC(CC(N)=O)C(=O)NC(CCCNC(=N)N)C(=O)O)C(C)C (stereo not drawn) [Lysozyme] | 0.471
11 | C[C@H](CCC(=O)O)[C@H]1CC[C@H]2[C@@H]3C(=O)C[C@@H]4CC(=O)CC[C@]4(C)[C@H]3CC(=O)[C@]12C [Dehydrocholic acid] | -0.142
12 | Cc1coc2c1C(=O)C(=O)c1c-2ccc2c(C)cccc12 [Tanshinone I] | 0.929 (active)
13 | CNC1CCCN(c2c(F)cc3c(=O)c(C(=O)O)cn(C4CC4)c3c2OC)C1 (stereo not drawn) [Balofloxacin] | 0.118
14 | O=C1C[C@@H](c2ccc(O[C@@H]3O[C@H](CO)[C@@H](O)[C@H](O)[C@H]3O)cc2)Oc2cc(O)ccc21 [Liquiritin] | 0.0621
15 | Cc1cc(O)c2c(c1)C(=O)c1cccc(O)c1C2=O [Chrysophanic Acid] | -0.28
16 | COc1cc2ccc(=O)oc2c(O)c1O [Fraxetin] | -0.0287
17 | NCCCS(=O)(=O)O [Homotaurine] | 0.357
18 | OC[C@@H](O)[C@@H](O)CO [Erythritol] | 0.038
19 | CC(=O)O[C@@]12CO[C@@H]1C[C@H](O)[C@@]1(C)C(=O)[C@H](O)C3=C(C)[C@@H](OC(=O)[C@H](O)[C@@H](NC(=O)OC(C)(C)C)c4ccccc4)C[C@@](O)([C@@H](OC(=O)c4ccccc4)[C@H]21)C3(C)C [Docetaxel] | 0.493

Row | Structure (SMILES) | inhibition of cell viability
20 | CC1(C)CC[C@]2(C)CC[C@]3(C)C(=CC[C@@H]4[C@@]5(C)CC[C@@H](O)[C@](C)(C(=O)O)[C@@H]5CC[C@]43C)[C@@H]2C1 | 0.314
21 | C[C@H]1O[C@@H](O[C@H]2CC[C@@]3(C)[C@@H](CC[C@]4(C)[C@@H]3C=C[C@]35OC[C@@]6(CCC(C)(C)C[C@H]63)[C@@H](O)C[C@]54C)[C@]2(C)CO)[C@H](O)[C@@H](O[C@@H]2O[C@H](CO)[C@@H](O)[C@H](O)[C@H]2O)[C@H]1O [Saikosaponin A] | 1 (active)
22 | COc1c(O)cc2c(c1O)[C@@H]1O[C@H](CO)[C@@H](O)[C@H](O)[C@H]1OC2=O [Bengenin] | 0.0368
23 | O=c1c(O)c(-c2ccccc2)oc2ccccc12 [3-Hydroxyflavone] | 0.587 (active)
24 | C[C@]12CC[C@@H]3c4ccc(O)cc4CC[C@H]3[C@@H]1CCC2=O [Aquacrine] | 0.0269
25 | Oc1cc(O)cc(/C=C/c2ccc(O)c(O)c2)c1 [Piceatannol] | 0.164
26 | C=CCS[S+]([O-])CC=C (stereo not drawn) [Allicin] | -0.267
27 | CN(C)[C@@H]1C(O)=C(C(N)=O)C(=O)[C@@]2(O)C(O)=C3C(=O)c4c(O)cccc4[C@@](C)(O)[C@H]3C[C@@H]12 [Tetracycline hydrochloride] | 0.293
28 | Cn1c(=O)c2c(ncn2CC(=O)O)n(C)c1=O [Theophylline-7-acetic acid] | -0.159
29 | Cc1cc(O)cc(O[C@@H]2O[C@H](CO)[C@@H](O)[C@H](O)[C@H]2O)c1 [Orcinol glucoside] | 0.0244
30 | COc1cc(C2Oc3cc([C@H]4Oc5cc(O)cc(O)c5C(=O)[C@@H]4O)ccc3OC2CO)ccc1O (stereo partly drawn) [Silymarin] | 0.221
31 | O=C(O)[C@H]1O[C@@H](Oc2cc3oc(-c4ccc(O)cc4)cc(=O)c3c(O)c2O)[C@H](O)[C@@H](O)[C@@H]1O [Scutellarin] | -0.14
32 | Oc1cc(O)c2c(c1)O[C@H](c1cc(O)c(O)c(O)c1)[C@H](O)C2 [Epigallocatechin] | -0.059
33 | COc1ccc2cc1Oc1ccc(cc1)C[C@H]1c3cc(c(OC)cc3CCN1C)Oc1c(OC)c(OC)cc3c1[C@H](C2)N(C)CC3 [Tetrandrine] | 1.01 (active)
34 | COc1ccc([C@@H]2OC[C@H]3[C@@H]2CO[C@@H]3c2ccc(O[C@@H]3O[C@H](CO)[C@@H](O)[C@H](O)[C@H]3O)c(OC)c2)cc1OC [Forsythin] | -0.0217
35 | COc1ccc(-c2cc(=O)c3c(O)c(OC)c(O)cc3o2)cc1OC [Eupatilin] | 0.345
36 | COc1ccc2ccc(=O)oc2c1CC=C(C)C [Osthole] | 0.166
37 | CC(C)CCC[C@@H](C)[C@H]1CC[C@H]2[C@@H]3CC[C@H]4CC(=O)CC[C@]4(C)[C@H]3CC[C@]12C [5alpha-Cholestan-3-one] | -0.0937
38 | O=C(/C=C/c1ccc(O)cc1)c1ccc(O)cc1O [Isoliquiritigenin] | 0.485
